From PubChem BioAssay (Tox21) come the findings set out here.

“And” between values parts separate entries of the source, which are not always exact repeats. Identical values can stand only once. Records with an inconclusive call do not appear. Entries that show only a call come without a potency. Where a structure was tested more than once in an assay, its records may differ in their call. The source made the active and inactive calls. Calls follow the shape of the dose curve; as a rule, active = well fitted cell-killing curve with a large enough effect in the repeat runs; inconclusive = weak or mixed curves, or effect the other way; inactive = no such curve, though single readings can be large or run the other way.
Potency is read from the fitted curve at half-maximal effect.

The test can be described thus: qHTS assay to identify small molecule antagonists of the retinoid-related orphan receptor gamma (ROR-gamma) signaling pathway - cell viability counter screen (AID 1159520). Also: nearly all actives have a fitted effect of over 50% in size. The conditions noted are these: Tet-on RORgamma CHO cells viability, ATP luminescence, 16 h; series mostly up to 92.4 µM; activity, negative = cytotoxicity: at the top concentration. The text has this: U.S. Tox21 Program National Center for Advancing Translational Sciences [NCATS] NIH Chemical Genomics Center [NCGC] U.S. Environmental Protection Agency [EPA] National Institutes of Environmental Health Sciences [NIEHS] National Toxicology Program [NTP] U.S. Food and Drug Administration [FDA] Tox21 Assay Overview: Nuclear steroid hormone receptors are involved in many biological processes including inflammatory responses, cell proliferation, and apoptosis. Environmental factors or compounds disrupting these nuclear receptor pathways and gene expression may promote susceptibility to immunotoxicants and autoimmune diseases. One important group of these expression factors are the retinoid-related orphan receptors. To assess compounds that may interfere with the retinoid-related orphan receptor gamma (ROR-gamma) transcription factor, a cell-based luciferase assay was used. The CHO cell-based assay utilizes a TET-inducible ROR expression factor and ROR response element-LUC reporter gene. Reporter gene activity was induced using Doxycycline Hyclate and measured after 16 hr incubation. Tet-on ROR gamma CHO cells were used to screen against the Tox21 10K compound library for cytotoxicity by measuring the viability of the cells based on the quantitation of the ATP.
Tox21 Assay Protocol Summary: Tet-on ROR gamma CHO cells were dispensed at 1,000 cells in 4 uL of culture medium per well into white wall/solid bottom 1536-well plates using a Multidrop Combi (Thermo Scientific, Waltham, MA) dispenser. Following incubation at 37 C and 5% CO2 for 4 hr, 23 nL of compounds dissolved in DMSO, positive controls or DMSO only were transferred by a Pintool station (Kalypsys, San Diego, CA) and after 2 hr incubation at 37 C, one ul of 1 uM (final concentration) of Doxycycline Hyclate was added to all the wells by using a Flying Reagent Dispenser (FRD) (Aurora Discovery, San Diego, CA). After 16 hr incubation at 37 C and 5% CO2, 5 uL of CellTiter-Glo reagent (Promega Corporation, Madison, WI) was added to each assay plate using FRD. After 30 min incubation at room temperature, luminescence was quantified on a ViewLux plate reader (Perkin Elmer, Waltham, MA).
(In general: In qHTS, concentration-response curves come from the screen itself.)
Turning to `Nc1nc2ccccc2[nH]1`, the Potency entry was “inactive”.
Turning to `C=CS(=O)(=O)O`, the “activity, negative = cytotoxicity” value is 1.18% (inactive).
As to `CC(=O)OCCOCCOCCOC(C)=O`, the Potency result is “inactive”.
The same measure, in the same setting: as for `NCCO`, the entry is “inactive”.
For `CCC(CO)(CO)COCC(CC)(CO)CO`, the “activity, negative = cytotoxicity” value is -2.82% (inactive).
On to `O`, for which the Potency entry was “inactive”.
On the same count and under the same terms, in the case of `O=c1n(CC2CO2)c(=O)n(CC2CO2)c(=O)n1CC1CO1` (stereo not given) it was “inactive”.
As for `CC(C)(O)CCC(C)(C)O`, the “activity, negative = cytotoxicity” value was 0.471% (inactive).
Regarding `NC(N)=Nc1nc(CSCC/C(N)=N/S(N)(=O)=O)cs1`, the Potency result is “inactive”.
As to `CCc1ccc(C(c2ccc(CC)cc2)C(Cl)Cl)cc1`, the Potency result was “inactive”.
Same read-out and setting: in the case of `C=C(C)C(=O)O` it was “inactive”.
The same measure, in the same setting: as for `O=C(Oc1ccccc1)c1ccccc1O`, the entry is “inactive”.
For `CC(C)CCOC(=O)c1ccc(N(C)C)cc1`, the “activity, negative = cytotoxicity” value was 2.7% [at 42.5 µM] (inactive).
On the same count and under the same terms, in the case of `COC(=O)[C@H]1[C@H]2C[C@@H]3c4[nH]c5cc(OC)ccc5c4CCN3C[C@H]2C[C@@H](OC(=O)c2cc(OC)c(OC)c(OC)c2)[C@@H]1OC` it was -10.8% [at 42.5 µM] (inactive).
`Nc1ccc(O)cc1`: the Potency is 63.5 µM (active) and inactive.
As to `CC[C@@H](N)CO`, the “activity, negative = cytotoxicity” value was 2.16% (inactive).
As for `CCC(=O)/C=C/C1C(C)=CCCC1(C)C` (stereo not given), the Potency result is “inactive”.
Still for that read-out and setting: as for `CN(C)c1ccc2nc3ccc(=[N+](C)C)cc-3sc2c1`, the figure is 16.6 µM (active) and 13.7 µM (active).
Still for that read-out and setting: in the case of `Clc1ccc2c(c1)C(N1CCNCC1)=Nc1ccccc1O2` it was “inactive”.
Consider `CCCCC/C=C/CC1CC(=O)OC1=O` (stereo not given), for which the “activity, negative = cytotoxicity” value was 2% (inactive).
As for `C/C=C/c1ccc(OCC)c(O)c1`, the Potency result was “inactive”.
Same read-out and setting: in the case of `CCc1cc(C(C)(C)C)c(O)c(C(C)(C)C)c1` it was “inactive”.
On the same count and under the same terms, in the case of `O=C(O)c1cccc(C(=O)O)c1` it was “inactive”; in that of `Cc1cc(Cc2cc(C)cc(C(C)(C)C)c2O)c(O)c(C(C)(C)C)c1`, 21.8 µM (active) and 30.6 µM (active); in that of `CCCOC(=O)c1cc(O)c(O)c(O)c1`, “inactive”.
Regarding `Nc1cc(S(=O)(=O)O)cc2cc(S(=O)(=O)O)cc(O)c12`, the “activity, negative = cytotoxicity” value is 0.116% (inactive).
As to `CCCN[C@H]1CCc2nc(N)sc2C1`, the Potency entry was “inactive”.
As to `CCCCN(CCO)CCCC`, the “activity, negative = cytotoxicity” value is -5.41% (inactive).
Take `CCCCCCCCCCCCc1ccccc1O`: the Potency is 60.3 µM (active) and 27.3 µM (active).
As for `CC(=O)O[C@]1(C(C)=O)CC[C@H]2[C@@H]3C[C@H](C)C4=CC(=O)CC[C@]4(C)[C@H]3CC[C@@]21C`, the Potency result is “inactive”.
The same measure, in the same setting: as for `CCOc1ccccc1C(N)=O`, the entry is “inactive”.
Regarding `O=C1CC2(CCCC2)CC(=O)N1CCCCN1CCN(c2ncccn2)CC1`, the “activity, negative = cytotoxicity” value was -1.41% [at 42.5 µM] (inactive).
`CC(=O)OCC1=C(C(=O)O)N2C(=O)[C@@H](NC(=O)Cc3cccs3)[C@H]2SC1`: the “activity, negative = cytotoxicity” value is 3.54% [at 42.5 µM] (inactive).
As for `COC(=O)c1cccc(C(=O)OC)c1`, the Potency entry was “inactive”.
Still for that read-out and setting: as for `CC1COC(=O)O1` (stereo not given), the entry is “inactive”.
Same read-out and setting: in the case of `COc1ccc(CCN2CCC(Nc3nc4ccccc4n3Cc3ccc(F)cc3)CC2)cc1` it was 17.6 µM (active) and 26.6 µM (active).
As to `CCCNC(C)C(=O)Nc1ccccc1C` (stereo not given), the “activity, negative = cytotoxicity” value was 1.26% [at 42.5 µM] (inactive).
On the same count and under the same terms, as for `CCOC(=O)C(C)C(C)=O` (stereo not given), the figure is 4.98% (inactive).
As for `Cc1cccc2n[nH]nc12`, the Potency entry was “inactive”.
Consider `O=C(O)Cn1cnnn1`, for which the “activity, negative = cytotoxicity” value is 2.91% [at 42.5 µM] (inactive).
